Values joined by “and” are separate entries in the source; they are usually repeats but may differ in a detail not shown here. Equal values may be shown once. Where a structure was tested more than once in an assay, its records may differ in their call. Active and inactive are the calls of the source. Rule for the calls: active = hit-call score of the fitted dose curve at least 0.9, where 1 is the maximum; inactive = score below 0.9.
Read-out: Collagen I, COL1A1 (gene 1277)
Experiment: BSK_hDFCGF_CollagenI: BioMAP Diversity Plus: hDFCGF Assay for Collagen I Biomarker Activity (AID 2284250)
Conditions: primary human foreskin fibroblasts
How it was run: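 Primary human foreskin fibroblasts (hDFCGF system) exposed to chemical for 24 h; Collagen I measured by ELISA. Activity fitted in the positive direction relative to DMSO baseline, with SRB total-protein staining in parallel cultures for overt cytotoxicity.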

Structure (SMILES)	outcome
C=CC(=O)OCCC(F)(F)C(F)(F)C(F)(F)C(F)(F)F	inactive
OCC(F)(F)C(F)(F)C(F)(F)C(F)(F)C(F)(F)C(F)(F)CO	inactive
NCC(F)(F)C(F)(F)C(F)(F)C(F)(F)C(F)(F)C(F)(F)C(F)(F)C(F)(F)F	inactive
O=S(=O)(OCC(F)(F)F)C(F)(F)C(F)(F)C(F)(F)C(F)(F)F	inactive
O=S(=O)(O)CCC(F)(F)C(F)(F)C(F)(F)C(F)(F)F	inactive
O=C(O)C(F)(F)C(F)(F)C(F)(F)OC(F)(C(F)(F)F)C(F)(F)F	inactive
O=C(F)C1(F)C(F)(F)C(F)(F)C(F)(F)C(F)(F)C1(F)F	inactive
CNS(=O)(=O)C(F)(F)C(F)(F)C(F)(F)C(F)(F)C(F)(F)C(F)(F)C(F)(F)C(F)(F)F	inactive
NS(=O)(=O)C(F)(F)C(F)(F)C(F)(F)C(F)(F)C(F)(F)C(F)(F)F	inactive
O=C(O)C(F)(F)C(F)(F)C(F)(F)OC(F)(F)F	inactive
COC(F)(C(F)F)C(F)(F)F (configuration not stated)	inactive
CCOC(=O)CC(=O)C(F)(F)C(F)(F)F	inactive
CN(C(=O)C(F)(F)C(F)(F)C(F)(F)F)[Si](C)(C)C	inactive
CCN=C1C=CC(=C(c2ccc(N(CC)CC)cc2)c2ccc(N(CC)CC)cc2)c2ccccc21	inactive
NC(=O)C(F)(F)C(F)(F)C(F)(F)C(F)F	inactive
O=S(=O)(Cl)C(F)(F)C(F)(F)C(F)(F)C(F)(F)C(F)(F)C(F)(F)C(F)(F)C(F)(F)F	inactive
O=C(O)C(F)(F)C(F)(F)C(F)(F)C(F)(F)C(F)(F)C(F)(F)C(F)F	inactive
O=C(O)CCC(F)(F)C(F)(F)C(F)(F)C(F)(F)C(F)(F)C(F)(F)C(F)(F)F	inactive
CCN(CCO)S(=O)(=O)C(F)(F)C(F)(F)C(F)(F)C(F)(F)C(F)(F)C(F)(F)C(F)(F)C(F)(F)F	inactive
O=C(O)C(F)(F)C(F)(F)C(F)(F)C(=O)O	inactive

Read-out: Interferon-inducible T-cell alpha chemoattractant (ITAC), CXCL11 (gene 6373)
Experiment: BSK_hDFCGF_ITAC: BioMAP Diversity Plus: hDFCGF Assay for Interferon-inducible T-cell alpha chemoattractant (ITAC) Biomarker Activity (AID 2284251)
Conditions: primary human foreskin fibroblasts
How it was run: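 Fibroblasts (human foreskin, primary) are treated with chemical, cultured 24 h, then assayed for I-TAC by ELISA. Overt toxicity is checked in parallel cultures by sulforhodamine B staining of total protein at the same time point.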

Structure (SMILES)	outcome	AC50
NCC(F)(F)C(F)(F)C(F)(F)C(F)(F)C(F)(F)C(F)(F)C(F)(F)C(F)(F)F	inactive	–
O=S(=O)(OCC(F)(F)F)C(F)(F)C(F)(F)C(F)(F)C(F)(F)F	–	30 µM (active)
O=C(O)C(F)(F)C(F)(F)C(F)(F)OC(F)(F)F	inactive	–
O=C(O)CCC(F)(F)C(F)(F)C(F)(F)C(F)(F)C(F)(F)C(F)(F)C(F)(F)F	inactive	–
CCN(CCO)S(=O)(=O)C(F)(F)C(F)(F)C(F)(F)C(F)(F)C(F)(F)C(F)(F)C(F)(F)C(F)(F)F	–	34.8 µM (active) and 24.3 µM (active)
O=C(O)C(F)(F)C(F)(F)C(F)(F)C(=O)O	inactive	–

Read-out: Plasminogen activator inhibitor-1 (PAI1), SERPINE1 (gene 5054)
Experiment: BSK_KF3CT_PAI1: BioMAP Diversity Plus: KF3CT Assay for Plasminogen activator inhibitor-1 (PAI1) Biomarker Activity (AID 2284252)
Conditions: primary human keratinocytes with fibroblasts
How it was run: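 Human primary keratinocyte/foreskin fibroblast co-culture was dosed with compound and sampled at 24 h. PAI-1 was quantified by ELISA, with activity fitted in the positive direction relative to DMSO vehicle as baseline.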

Structure (SMILES)	outcome	AC50
C=CC(=O)OCCC(F)(F)C(F)(F)C(F)(F)C(F)(F)F	inactive	–
OCC(F)(F)C(F)(F)C(F)(F)C(F)(F)C(F)(F)C(F)(F)CO	inactive	–
NCC(F)(F)C(F)(F)C(F)(F)C(F)(F)C(F)(F)C(F)(F)C(F)(F)C(F)(F)F	inactive	–
O=S(=O)(OCC(F)(F)F)C(F)(F)C(F)(F)C(F)(F)C(F)(F)F	inactive	–
O=S(=O)(O)CCC(F)(F)C(F)(F)C(F)(F)C(F)(F)F	inactive	–
O=C(O)C(F)(F)C(F)(F)C(F)(F)OC(F)(C(F)(F)F)C(F)(F)F	inactive	–
O=C(F)C1(F)C(F)(F)C(F)(F)C(F)(F)C(F)(F)C1(F)F	inactive	–
CNS(=O)(=O)C(F)(F)C(F)(F)C(F)(F)C(F)(F)C(F)(F)C(F)(F)C(F)(F)C(F)(F)F	inactive	7.81 µM (active)
NS(=O)(=O)C(F)(F)C(F)(F)C(F)(F)C(F)(F)C(F)(F)C(F)(F)F	inactive	–
O=C(O)C(F)(F)C(F)(F)C(F)(F)OC(F)(F)F	inactive	–
COC(F)(C(F)F)C(F)(F)F (configuration not stated)	inactive	–
CCOC(=O)CC(=O)C(F)(F)C(F)(F)F	inactive	–
CN(C(=O)C(F)(F)C(F)(F)C(F)(F)F)[Si](C)(C)C	inactive	–
CCN=C1C=CC(=C(c2ccc(N(CC)CC)cc2)c2ccc(N(CC)CC)cc2)c2ccccc21	–	1.64 µM (active) and 1.56 µM (active)
NC(=O)C(F)(F)C(F)(F)C(F)(F)C(F)F	inactive	–
O=S(=O)(Cl)C(F)(F)C(F)(F)C(F)(F)C(F)(F)C(F)(F)C(F)(F)C(F)(F)C(F)(F)F	–	25 µM (active) and 22.1 µM (active)
O=C(O)C(F)(F)C(F)(F)C(F)(F)C(F)(F)C(F)(F)C(F)(F)C(F)F	inactive	–
O=C(O)CCC(F)(F)C(F)(F)C(F)(F)C(F)(F)C(F)(F)C(F)(F)C(F)(F)F	inactive	–
CCN(CCO)S(=O)(=O)C(F)(F)C(F)(F)C(F)(F)C(F)(F)C(F)(F)C(F)(F)C(F)(F)C(F)(F)F	–	17.7 µM (active) and 8.86 µM (active)
O=C(O)C(F)(F)C(F)(F)C(F)(F)C(=O)O	inactive	–

Read-out: Monocyte Chemoattractant Protein-1 (MCP1), CCL2 (gene 6347)
Experiment: BSK_IMphg_MCP1: BioMAP Diversity Plus: IMphg Assay for Monocyte Chemoattractant Protein-1 (MCP1) Biomarker Activity (AID 2284253)
Conditions: primary human endothelial cells with macrophages
How it was run: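 Human venular endothelial cells co-cultured with macrophages; MCP-1 measured by ELISA 24 hours post-dose and fitted against DMSO. Cytotoxicity monitored by SRB total-protein staining in parallel cultures.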

Structure (SMILES)	outcome	AC50
C=CC(=O)OCCC(F)(F)C(F)(F)C(F)(F)C(F)(F)F	inactive	–
OCC(F)(F)C(F)(F)C(F)(F)C(F)(F)C(F)(F)C(F)(F)CO	inactive	–
NCC(F)(F)C(F)(F)C(F)(F)C(F)(F)C(F)(F)C(F)(F)C(F)(F)C(F)(F)F	inactive	–
O=S(=O)(OCC(F)(F)F)C(F)(F)C(F)(F)C(F)(F)C(F)(F)F	inactive	–
O=S(=O)(O)CCC(F)(F)C(F)(F)C(F)(F)C(F)(F)F	inactive	–
O=C(O)C(F)(F)C(F)(F)C(F)(F)OC(F)(C(F)(F)F)C(F)(F)F	inactive	–
O=C(F)C1(F)C(F)(F)C(F)(F)C(F)(F)C(F)(F)C1(F)F	inactive	–
CNS(=O)(=O)C(F)(F)C(F)(F)C(F)(F)C(F)(F)C(F)(F)C(F)(F)C(F)(F)C(F)(F)F	inactive	–
NS(=O)(=O)C(F)(F)C(F)(F)C(F)(F)C(F)(F)C(F)(F)C(F)(F)F	inactive	22.3 µM (active)
O=C(O)C(F)(F)C(F)(F)C(F)(F)OC(F)(F)F	inactive	–
COC(F)(C(F)F)C(F)(F)F (configuration not stated)	inactive	–
CCOC(=O)CC(=O)C(F)(F)C(F)(F)F	inactive	–
CN(C(=O)C(F)(F)C(F)(F)C(F)(F)F)[Si](C)(C)C	inactive	–
NC(=O)C(F)(F)C(F)(F)C(F)(F)C(F)F	inactive	–
O=S(=O)(Cl)C(F)(F)C(F)(F)C(F)(F)C(F)(F)C(F)(F)C(F)(F)C(F)(F)C(F)(F)F	inactive	–
O=C(O)C(F)(F)C(F)(F)C(F)(F)C(F)(F)C(F)(F)C(F)(F)C(F)F	inactive	–
O=C(O)CCC(F)(F)C(F)(F)C(F)(F)C(F)(F)C(F)(F)C(F)(F)C(F)(F)F	inactive	–
CCN(CCO)S(=O)(=O)C(F)(F)C(F)(F)C(F)(F)C(F)(F)C(F)(F)C(F)(F)C(F)(F)C(F)(F)F	inactive	–
O=C(O)C(F)(F)C(F)(F)C(F)(F)C(=O)O	inactive	–
